The structures appear in SMILES notation. Screen size: about 290,000 compounds; about 3,500 (1.2%) were called active. The full list was thinned out, with actives kept by preference. A number with no mark means an inactive call.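 How the source made its calls: active means inhibition above the campaign mean inhibition over all tested compounds plus 3 SD (cut at about 28% in these data); inactive means the rest.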

The test system of the test is M18 aspartyl aminopeptidase (Plasmodium falciparum 3D7). Description: inhibition of P. falciparum M18 aminopeptidase – biochemical, QFRET, recombinant enzyme, primary screen (AID 1822).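 Further: 0% = plate median of test compound wells and 100% = 2 mM ZnCl2.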 The conditions noted are these: recombinant PfM18AAP, H-Glu-NHMec fluorogenic cleavage; at 7.35 µM; hits give high values.
For `CN(CCC1CCOCC1)C(=O)CC1C(=O)NCCN1Cc1cccc(F)c1` (centres undefined), the inhibition is 6.55%.

As to `O=C(CN1C(=O)CSC1=O)N1CCCC(Nc2ccc(F)cc2)C1` (centres undefined), the inhibition is -12.5%.

For `CSC(=S)N/N=C/c1c[nH]c2ccccc12`, the inhibition is 9.14%.

With `CC(C)N1CCC(N2CCN(Cc3cccnc3)CC2CCO)CC1` (centres undefined), the inhibition was 4.35%.

For the molecule `O=C(CSc1ncn[nH]1)NCc1ccc2c(c1)OCO2`, the inhibition was 5.91%.

As to `CCN(CC)S(=O)(=O)c1cc([N+](=O)[O-])ccc1N=Nc1c(O)n(C)c2ccccc12`, the inhibition was -3.78%.

Consider `Cc1nc2ccc(S(=O)(=O)NCC(=O)O)cc2s1`, for which the inhibition is 51.8% (active).

As for `COc1ccc(Cc2nnc(N/N=C/c3ccccc3O)[nH]c2=O)cc1OC`, the inhibition was 54.3% (active).

As for `CC(C)(C)NC(=O)C(c1ccncc1)N(C(=O)CNC(=O)c1ccco1)c1ccc2c(c1)OCO2` (centres undefined), the inhibition was 35% (active).

As to `COc1ccc(-c2csc(NC3OC(=O)c4ccccc43)n2)cc1` (centres undefined), the inhibition is 3.33%.

Turning to `CCCC(C(=O)NC1CCCC1)N(C(=O)Cn1nnc(-c2ccc(C)o2)n1)c1cccc(O)c1` (centres undefined), the inhibition is -0.55%.

`Cc1cccc(-n2c(N)c(C(=O)N3CCN(C)CC3)sc2=S)c1`: the inhibition is 13.6%.

Consider `COc1ccc(/C=C(\C#N)C(=O)ONC2=NCCCCC2)cc1`, for which the inhibition is 3.59%.

As for `Cc1cccc(C(=O)NNC(=O)CSc2nnc(C(C)C)n2C)c1`, the inhibition was -1.87%.

`COc1ccc(OC)c(/C=N/NC(=O)CSc2nnc(C)n2-c2ccccc2)c1`: the inhibition is -0.06%.

Consider `COc1ccc(NC(=O)CN(C)C(=O)CNC(=O)C2CCCCC2)cc1`, for which the inhibition was 5.81%.

As for `CCc1c(C)sc(NC(=O)c2cccs2)c1C(N)=O`, the inhibition is -38.8%.

As to `Cc1c(C)c(C)c2[nH]c(=S)[nH]c2c1C`, the inhibition was -2.04%.

Regarding `COc1ccc(-c2csc(Nc3ccc(O)cc3)n2)cc1`, the inhibition was 28.1% (active).

Turning to `COC(=O)C1[C@H]2SC(C)(C)C(C(=O)OC)N2C(=O)N1Cc1nc2ccccc2s1` (some centres undefined), the inhibition was 2.76%.

Turning to `CC1(C(=O)N/N=C/c2cc3c(cc2Br)OCO3)CC1(Br)Br` (centres undefined), the inhibition is 7.28%.

Regarding `O=C(Cc1ccccc1)NC(=S)Nc1ccc(N2CCCCC2)cc1`, the inhibition was -3.44%.

`O=C1CCCCN1CCCC(=O)N1CCCC(Nc2ccc(F)cc2)C1` (centres undefined): the inhibition was 33.9% (active).

Regarding `Cc1nc2ccccc2nc1N/N=C/c1ccc(O)cc1O`, the inhibition is 31.6% (active).

Turning to `Cc1ccccc1N1CCN(CC(=O)NCc2ccc(Cl)cc2)CC1`, the inhibition is 4.87%.

`CCOc1ccc(N/C=C/C(=O)c2ccccc2)cc1`: the inhibition is 0.48%.

In the case of `CNC(=S)NNC(=O)c1ccc(N(C)C)cc1`, the inhibition was 37.4% (active).

`NS(=O)(=O)c1ccc(Nc2nc(-c3ccccc3)cs2)cc1`: the inhibition is 2.74%.

With `Cc1nc2nc(COc3ccccc3)[nH]n2c(=O)c1Cc1ccccc1`, the inhibition is 5.29%.

Regarding `O=C(Nc1ccncc1)c1ccc([N+](=O)[O-])cc1Cl`, the inhibition is 8.21%.

As to `O=S(=O)(Nc1ccccc1Br)c1cccs1`, the inhibition was -3.63%.

Consider `O=C(COc1ccccc1Cl)Nn1cnnc1`, for which the inhibition was 31% (active).

Take `CCOC(=O)[C@@H]1[C@H]2COc3cc(OC)ccc3[C@@H]2N2C(=O)N(c3cccc(C)c3)C(=O)[C@@]12C`: the inhibition is -13.2%.

Regarding `COc1cc(/C=N/Nc2nn3cnnc3c3ccccc23)cc(OC)c1OC`, the inhibition is 43.6% (active).

For the molecule `C/C(=N\Nc1cccc(C(=O)O)c1)c1ccc2c(c1)Nc1ccccc1S2`, the inhibition was 28.6% (active).

On to `O=C(N/N=C/c1ccc(OC(=O)c2ccccc2Cl)cc1)c1ccc(O)cc1`, for which the inhibition is 8.47%.

As for `CC(=O)Nc1cccc(C(=O)Nc2nc(C)cs2)c1`, the inhibition was -10.2%.

For the molecule `CC(C)c1nc2sc3c(c2c(=O)n1N)CC(C)(C)OC3`, the inhibition was -0.21%.

`Oc1ccc(-c2onc3ccc(Cl)cc23)cc1`: the inhibition was 1.68%.

Take `C=CCSc1nc2c(c(=O)[nH]c(=O)n2C)n1Cc1ccccc1`: the inhibition was -7.79%.

Take `O=C(Nc1ccc(C(=O)N2CCOCC2)cc1)Nc1cccc(C(F)(F)F)c1`: the inhibition was -2.75%.

For `O=C(CSC(=S)N1CCOCC1)c1cc(Br)cc(Br)c1O`, the inhibition was 44.3% (active).

With `C/C(Cc1ccccc1)=N\NC(=O)CNC(=O)c1ccccc1Cl`, the inhibition was 6.33%.

For `COc1ccc(Cl)cc1S(=O)(=O)N1CCN(CC(=O)C(C)(C)C)CC1`, the inhibition was -1.35%.

As to `N=c1c2c3c(sc2ncn1N)CCCCC3`, the inhibition is -3.67%.

In the case of `CC(=O)c1ccc(NC(=O)Nc2ccc([N+](=O)[O-])cc2C)cc1`, the inhibition is -10.5%.

For `COCCCNC(=O)C1CC(=O)N(CCc2ccc(F)cc2)C1` (centres undefined), the inhibition is 2.65%.

Consider `CCOC(=O)C1CCN(c2c(Nc3cc(C)cc(C)c3)c(=O)c2=O)CC1`, for which the inhibition was -6.21%.

Regarding `Cc1ccnc(-n2sc3ccccc3c2=O)n1`, the inhibition is 42% (active).

In the case of `CCOC(=O)c1cccc(NC(=O)CCc2nnc3ccc(N4CCOCC4)nn23)c1`, the inhibition is -1.08%.

Take `CCOc1ccc(C(=O)Nc2cccc(SC)c2)cc1`: the inhibition was -1.4%.

For the molecule `O=C(CN1CCCC1)Nc1sc2c(c1C(=O)Nc1ccccc1)CCCC2`, the inhibition is 7.15%.

Regarding `O=C(CCN1C(=O)/C(=C/c2cccs2)SC1=S)NNC(=O)c1cccc(O)c1`, the inhibition is -2.41%.

Regarding `CCCc1nc2ccccc2c(=O)n1NC(=O)c1c(O)c2ccccc2[nH]c1=O`, the inhibition is -1.38%.

With `COc1ccc(C(=O)NCc2nnc(SCC(=O)NC3=NCCS3)n2C)cc1`, the inhibition was -2.4%.

Turning to `COc1ccc(CCNC(=O)CCNS(=O)(=O)c2cc(Br)cnc2N)cc1OC`, the inhibition is -9.76%.

`COc1ccccc1-c1nnc(SCC(=O)Nc2cc(C)on2)o1`: the inhibition was 39.2% (active).

Regarding `COC(=O)[C@@H]1CCCN1C(=O)c1cc(COc2cccc3cccnc23)on1`, the inhibition is 3.55%.

`Cc1cc(C)cc(Oc2c(C(F)(F)F)oc3cc(OCC(=O)O)ccc3c2=O)c1`: the inhibition was 0.89%.

As for `Fc1ccccc1COc1cccc2cccnc12`, the inhibition is -17.2%.

Regarding `COC(=O)c1cc(NS(=O)(=O)c2ccc3c(c2)c(=O)n(C)c(=O)n3C)cc(C(=O)OC)c1`, the inhibition is 7.75%.

As for `O=C(Nc1ccccc1)Nc1ccc(C(F)(F)F)cn1`, the inhibition is -2.42%.

With `COc1ccc(CNc2nc3c(c(=O)[nH]c(=O)n3C)n2Cc2ccccc2)cc1`, the inhibition was 7.49%.

For the molecule `Oc1ccc(Br)cc1C=Nc1ccc2[nH]ncc2c1`, the inhibition was 4.29%.

As to `O=C(CN1CCN(S(=O)(=O)c2cc(Cl)ccc2Cl)CC1)c1ccc(O)c(O)c1`, the inhibition is 71.5% (active).

For `COc1cc(Br)cc(/C=N/c2ncn[nH]2)c1O`, the inhibition is 61.7% (active).

`CC(C)c1ccc(NC(=S)NNc2ccc(Cl)c(C(=O)O)c2)cc1`: the inhibition is 39.9% (active).

`Cc1cc(C)c2nc(N(CCN(C)C)C(=O)/C=C/c3cccs3)sc2c1`: the inhibition is 0.71%.

For the molecule `CCCN1Cc2cccc(C(=O)Nc3ccc(S(=O)(=O)N4CCCCCC4)cc3)c2C1=O`, the inhibition was 3.06%.

As to `COc1ccc(Br)cc1/C=N/n1c(C)nnc1C`, the inhibition was 0.59%.

As for `CNC(=O)/C(C#N)=C/c1c(F)cccc1Cl`, the inhibition is -1.65%.

On to `CCOc1cc(/C=C2\SC(N3CCCC(C)C3)=NC2=O)ccc1O` (centres undefined), for which the inhibition was 9.44%.

`COc1ccccc1NC(=O)c1ccc2nc(N3C(=O)CCC3=O)sc2c1`: the inhibition is -4.36%.

For the molecule `COc1ccc2oc(=O)cc(-c3cc4ccccc4o3)c2c1`, the inhibition was 21.1%.

Turning to `O=C(NC(=S)Nc1ccc(S(=O)(=O)N2CCOCC2)cc1)c1ccccc1[N+](=O)[O-]`, the inhibition is 2.44%.

Take `COc1ccccc1CCNC(=O)C1CCN(C(=O)/C=C/c2ccccc2)CC1`: the inhibition is -9.1%.

In the case of `CCCCN(Cc1ccccc1)C(=O)C1CCN(Cc2sccc2C)CC1`, the inhibition is 10.9%.

Consider `CC(C)c1c(C(=O)N/N=C/c2ccccc2C(=O)O)nnn1-c1nonc1N`, for which the inhibition is 2.33%.

For `CSc1ccc(CCNC(=O)CS(=O)(=O)Cc2nc(-c3ccccc3F)oc2C)cc1`, the inhibition was -0.36%.

For `O=C(COc1ccc([N+](=O)[O-])cc1Cl)Nn1cnnc1`, the inhibition is 33% (active).

Turning to `O=C(CCC1CCCC1)N=C1SC2CS(=O)(=O)CC2N1Cc1ccccc1` (centres undefined), the inhibition was 9.31%.

`O=C(CSc1ncn[nH]1)Nc1ccnc2ccccc12`: the inhibition is 71.8% (active).

Take `CCN(CC)S(=O)(=O)c1cc([N+](=O)[O-])ccc1NNC(=O)Nc1ccccc1`: the inhibition is 48.1% (active).

With `CCc1ccc(C(CNc2nc(C(F)(F)F)nc3ccccc23)N(C)C)cc1` (centres undefined), the inhibition was 2.51%.

As for `CCOc1ccccc1N1CCN(C(=S)Nc2ccc(S(N)(=O)=O)cc2)CC1`, the inhibition is 9.49%.

With `Cc1cccn2c(=O)c3cc(C(=O)NCCN4CCOCC4)c(=N)n(Cc4cccnc4)c3nc12`, the inhibition is 7.09%.

With `O=C(N/C(=C\c1ccc([N+](=O)[O-])cc1)C(=O)N1CCOCC1)c1cccc(Br)c1`, the inhibition was 0.07%.

On to `CC(=O)c1ccc(-c2ccc(Cn3c(C)nc4cc(N)c(C)nc43)cc2)cc1`, for which the inhibition was -5.95%.

Take `COc1cc(/C=N/O)ccc1OCc1ccc([N+](=O)[O-])cc1`: the inhibition was 2.23%.

Turning to `Cc1cc([N+](=O)[O-])c(-c2ccc(/C=N/n3cnnc3)o2)cc1Cl`, the inhibition was 40.4% (active).

In the case of `COC(=O)c1c(NC(=O)CCN2CCOCC2)sc2c1CCCC2`, the inhibition is -1.78%.

`CCOc1ccc(-n2c(O)c(/C=N/c3ccnn3Cc3ccncc3)c3ccccc3c2=O)cc1`: the inhibition was 5.65%.

Take `CC1=CC(C)(C)N(C(=O)CSc2nnc(-c3ccccc3)o2)c2ccc(C)cc21`: the inhibition is 1.48%.

As to `Cc1nn(C(C)(C)C)c(OC(=O)CC(C)C)c1S(=O)(=O)c1ccccc1`, the inhibition was 3.62%.

`Cn1cc[n+](C)c1COc1ccc(C=O)cc1`: the inhibition is -14%.

Turning to `CCOc1ccc(C2C(C#N)=C(N)N(N(C)C)C3=C2C(=O)CCC3)cc1` (centres undefined), the inhibition was 8.27%.

Consider `Cc1nc(Cl)cc(N/N=C/c2ccccc2)n1`, for which the inhibition is 1.31%.

Take `COC(=O)c1ccc(CN2C(=O)NC(c3ccccc3)(c3ccccc3)C2=O)o1`: the inhibition was 0.97%.

Take `CCN(CC)CCCNC(=O)c1cc2c(=O)[nH]c3ccc(C)cc3c2s1`: the inhibition is 0.43%.

One may read the inhibition as the drop in the measured response relative to a control, in per cent.

The values above are taken from PubChem BioAssay AID1822 (The Scripps Research Institute Molecular Screening Center, 2009).
